# Reference: PubChem BioAssay (EPA / NIEHS)
# Calls of active or inactive are those of the source. How the source made its calls: active means hit-call score of the fitted dose curve at least 0.9, where 1 is the maximum; inactive means score below 0.9.
# Experiment: CEETOX_H295R_MTT_cell_viability: Viability Assessment in the CeeTox HT-H295R MTT Assay (AID 2283718);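 on AC50: curve fitted both ways so AC50 may mark viability loss or gain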
# Procedure: CEETOX_H295R is a cell-based, multiplexed-readout assay that uses H295R, a human adrenal gland cell line, with measurements taken at 48 hours after chemical dosing in a 96-well plate.CEETOX_H295R_MTT_cell_viability is one of 23 assay component(s) measured or calculated from the CEETOX_H295R assay. It is designed to make measurements of cell number, a form of viability reporter, as detected with […] signals by MTT cytotoxicity assay technology.The assay component endpoint CEETOX_H295R_MTT_cell_viability was analyzed with bidirectional fitting relation to DMSO as the negative control and baseline of activity. Using a type of viability reporter in the MTT cytotoxicity assay, gain or loss-of-signal activity can be used to monitor cellular processes to understand changes in proliferation. To generalize the intended target to other relatable targets, this assay endpoint is annotated to cell cycle, where the subfamily is proliferation.
# Cell culture and media preparation procedures were conducted in accordance with OECD Test No. 456 guidelines, with minor modifications. H295R cells (ATCC CRL-2128) were expanded for 5 passages and frozen in batches in liquid nitrogen. Prior to the steroidogenesis assay, H295R cells were thawed and passed at least 4 times. The maximum passage was 10. Cells were maintained in a 1:1 mixture of DMEM/F12 supplemented with 5ml/L ITS+ Premix (BD Bioscience) and 12.5 ml/L Nu-Serum (BD Bioscience). After seeding cells into 96-well plates at 50-60% confluency, cells were allowed to adhere overnight. Prior to chemical testing, culture medium was replaced with 175 uL medium containing 10 uM forskolin to stimulate steroidogenesis for 48 hours. Following prestimulation, forskolin medium was replaced with medium containing test chemical solubilized in DMSO (ensuring a final concentration of 0.1% DMSO). Test chemicals were incubated for 48 hours, then the medium was removed and split into 2 vials containing approximately 75uL each, and stored at -80 C prior to hormone analysis. For steroid quantification, media samples were shipped to OpAns, LLC (Durham, NC) on dry ice, and samples were thawed to room temperature prior to liquid-liquid extraction. Steroid hormones were extracted from media samples using methyl tertbutyl ether (MTBE). An extra derivatization with dansyl chloride was included for estrogen (estrone and estradiol) detection only. Steroid hormones were separated by HPLC, eluted using a reverse phase C18 gradient with electrospray positive ionization, followed by quantification by tandem mass spectrometry (MS/MS). Data were acquired on a MassHunter Workstation Acquisition version B03.01 (Agilent Technologies, Inc.) and processed using MassHunter Quantitative Analysis for QQQ. Accuracy was determined for each hormone analyte from 3 standards to determine upper and lower limits of quantification (ULOQ and LLOQ, respectively) using a 7-point standard curve. Precision and accuracy of the extraction and quantification methods were calculated as the percent relative standard deviation (%RSD) of the spiked standards and percent spiked standard recovered, respectively. The goal was to achieve 100% accuracy (i.e., recover all spiked-in standard at quantification with minimal loss during run time) and good precision (i.e., have %RSD <15% to ensure reproducibility). Test medium was removed following chemical exposure, and cell viability was evaluated in the same wells by MTT. MTT procedures were as follows: after removal of test medium, 500 uL of 0.5 mg/ml of 3-[4,5-dimethylthiazol-2-y]2,5-diphenyltetrazoliumbromide solution was added to the cells. Following a 4-hour incubation at 37 C and 5% CO2 to allow formazan-crystal formation, the MTT solution was removed and blue formazan salt crystals were solubilized using 500uL anhydrous isopropanol with shaking for 20 minutes. Absorbance was read at 570 and 650nm using a Packard Fusion microplate reader. […]
Compound,outcome,AC50
CCOP(=S)(OCC)O/N=C(\C#N)c1ccccc1,inactive,
C[C@]12CC[C@@H](O)C[C@@H]1CC[C@@H]1[C@@H]2CC[C@]2(C)C(=O)CC[C@@H]12,inactive,
CCOP(=O)(OCC)OC(=CCl)c1ccc(Cl)cc1Cl,inactive,
O=S1OC[C@@H]2[C@H](CO1)[C@]1(Cl)C(Cl)=C(Cl)[C@@]2(Cl)C1(Cl)Cl (some centres not stated),inactive,
Oc1c(Br)cc(Br)cc1Br,,93.6 µM (active)
OC(Cc1ccccc1Cl)(Cn1cncn1)C1(Cl)CC1 (configuration not stated),inactive,
CC(C)(COCC1CO1)COCC1CO1 (configuration not stated),inactive,
CCC[CH2][Sn]([Cl])([Cl])[CH2]CCC,inactive,
COC(=O)Nc1cccc(OC(=O)Nc2cccc(C)c2)c1,inactive,
CC(C)=CC1C(C(=O)OCc2cccc(Oc3ccccc3)c2)C1(C)C (configuration not stated),,9.92 µM (active)
OC[P+](CO)(CO)CO,,2.83 µM (active)
Cc1cc(C)cc(C)c1,inactive,
Oc1cccc(-c2ccccc2)c1,inactive,
CN(C)C(=S)S,inactive,
Cc1ccccc1OP(=O)(Oc1ccccc1C)Oc1ccccc1C,inactive,
OC(Cc1ccccc1Cl)(Cn1[nH]cnc1=S)C1(Cl)CC1 (configuration not stated),inactive,
CCOCn1c(-c2ccc(Cl)cc2)c(C#N)c(Br)c1C(F)(F)F,,3.79 µM (active)
O=[N+]([O-])c1ccc(Nc2ccccc2)cc1,inactive,
COc1ccc(N)cc1,inactive,
CCCCCCCCCCCCN(C)C,inactive,
Cc1cc(C(C)(C)c2ccc(O)c(C)c2)ccc1O,inactive,
c1cc[c]([Sb]([c]2ccccc2)[c]2ccccc2)cc1,,37.6 µM (active)
CCCSP(=S)(OCC)Oc1ccc(SC)cc1 (configuration not stated),inactive,
Cc1cc(Cl)ccc1N,inactive,
Cc1cc(Cl)ccc1O,inactive,
CC(C)(C)c1cc([N+](=O)[O-])cc(C(C)(C)C)c1O,inactive,
CC(C)(C)c1ccccc1O,inactive,
